# Experimental data published in ChEMBL document CHEMBL3433997, “St. Jude Leishmania screening dataset” (2016).
# Values joined by “and” are separate entries in the source; they are usually repeats but may differ in a detail not shown here. Equal values may be shown once.
# Tests used:
# Type in all cases: functional
# [1] = molecular target: Solute carrier family 2, facilitated glucose transporter member 1 (Homo sapiens) (UniProt P11166); assay: ST_JUDE_LEISH: Cytotoxicity at 2uM final concentration against transgenic Leishmania Mexicana promastigotes LmGLUT1 that are glucose transport deficient and complemented with the human glucose transporter GLUT1. Activity is measured by DNA content using SYBR green in vitro
# Chain of Solute carrier family 2, facilitated glucose transporter member 1 (Homo sapiens) (P11166 whole entry): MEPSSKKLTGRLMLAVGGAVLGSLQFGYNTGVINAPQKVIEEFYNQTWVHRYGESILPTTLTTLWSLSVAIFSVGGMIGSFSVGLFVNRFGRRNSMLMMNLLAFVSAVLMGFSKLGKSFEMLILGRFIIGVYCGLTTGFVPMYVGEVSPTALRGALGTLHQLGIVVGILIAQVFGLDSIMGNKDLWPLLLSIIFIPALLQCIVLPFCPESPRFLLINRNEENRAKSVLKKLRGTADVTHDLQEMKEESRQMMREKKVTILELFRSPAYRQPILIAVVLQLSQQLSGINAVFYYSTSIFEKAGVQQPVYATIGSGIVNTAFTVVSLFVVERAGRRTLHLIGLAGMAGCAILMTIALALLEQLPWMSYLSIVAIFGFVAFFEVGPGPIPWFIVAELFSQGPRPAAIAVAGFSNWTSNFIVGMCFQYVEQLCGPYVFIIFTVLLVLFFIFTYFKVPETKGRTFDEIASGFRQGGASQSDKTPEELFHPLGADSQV
# [2] = molecular target: Hexose transporter 1 (Plasmodium falciparum) (UniProt O97467); assay: ST_JUDE_LEISH: Cytotoxicity at 2uM final concentration against transgenic Leishmania Mexicana promastigotes LmPfHT that are glucose transport deficient and complemented with the Plasmodium falciparum hexose transporter. Activity is measured by DNA content using SYBR green in vitro
# [3] = molecular target: Glucose transporter (Leishmania mexicana) (UniProt O61059); assay: ST_JUDE_LEISH: Cytotoxicity at 2uM final concentration against transgenic Leishmania Mexicana promastigotes LmGT2 that are glucose transport deficient and complemented with the L. Mexicana glucose transporter 2. Activity is measured by DNA content using SYBR green in vitro
SMILES,inhibition [1],inhibition [2],inhibition [3]
Nc1nc(N)c2c(ccc3[nH]ccc32)n1,0.22%,2.46%,2.25%
Cc1cccc2nc(-c3ccc(-c4cccc(NCc5cn6cccnc6n5)c4)cc3)[nH]c12,2.03%,0.59%,-2.51%
CCn1c(-c2nonc2N)nc2cnc(Oc3cccc(NC(=O)c4ccc(OCCN5CCCC5)cc4)c3)cc21,7.41%,9.98%,7.84%
Cc1cc(-c2ccc(NC(=O)c3coc4ccc(N5CC(C)N(C)C(C)C5)cc34)cc2C)cc(C)n1 (stereo not drawn),2.55%,3.78%,1.55%
COc1cc(F)c2nccc([C@@H](O)CN3CCC(NCc4nc5cccc(F)c5[nH]4)CC3)c2c1,6.27%,0.25%,3.66%
CC1CN(Cc2cccc(C#N)c2)CCN1c1ccc(NC(=O)c2cccs2)cc1 (stereo not drawn),6.93%,7.96%,4.53%
COc1ccc2nccc([C@@H](O)CN3CCC(NC/C=C/c4cccnc4)CC3)c2c1,1.71%,2.98%,2.59%
CCN1CCC(N(Cc2ccc(-c3ccc(C(F)(F)F)cc3)cc2)C(=O)Cn2nc(C)c(=O)cc2SCc2ccc(F)cc2)CC1,0.5%,0.04%,0.46%
O=C(/C=C/c1ccc(Cl)cc1Cl)N1CCC(CCN2CCC(c3c[nH]c4ccccc34)CC2)CC1,3.54%,4.28%,5.09%
CSc1nc2nc(C)c(Cc3cccc(F)c3)c(C)n2n1,-1.07%,-0.45%,0.34%
COc1ccc2nccc([C@@H](O)CN3CCC(NCc4cc5cc(C)ccc5s4)CC3)c2c1,31.5%,46%,21.9%
N#Cc1cccc(C(=O)Nc2cccc(-c3ccc(C(=O)Nc4cccnc4)cc3)c2)c1,4.01%,2.59%,1.36%
CC(C)n1ncc2c(C(=O)N3CCCCCC3)cc(-c3ccccc3)nc21,-0.35%,-0.92%,-5.3%
O=C(Nc1ccc(Cn2ncc(N3CCCNCC3)c(Cl)c2=O)cc1)Nc1ccc(OCc2ccccc2)cc1,-0.85%,-0.65%,-1.2%
CCNC(C)(C)CN(Cc1ccc(-c2ccc(C(F)(F)F)cc2)cc1)C(=O)Cn1c(SCc2ccc(F)cc2)nc(=O)c2c1CCC2,8.5%,5.99%,5.46%
COc1cc(OC)c2c(C)cc(NCCCN3CCOCC3)nc2c1,1.92%,0.95%,-0.42%
COc1ccc2c(=NN=Cc3c(OC)ccc4ccccc34)cc(C)[nH]c2c1,2.05%,2.99%,4.08%
CCOc1ccccc1C1CCN(CCCCNC(=O)c2ccc(NC(=O)c3ccc(Cl)cc3)cc2)CC1,10.6%,7.51%,10.8%
CC(C)(C(=O)Nc1ccc(C2CCC(NCC3CC3)CC2)c(Cl)c1)c1cccc(OC(F)F)c1 (stereo not drawn),9.94%,8.75%,9.65%
COc1cc(F)c2ncc(Cl)c(C(O)CN3CCC(NC(=O)c4ccc5c(c4)NC(=O)CS5)CC3)c2c1 (stereo not drawn),8.37%,7.69%,4.11%
CN(c1ccc2c(c1)nc(NCc1ccccc1)n2C)c1ccnc(Nc2ccc(CS(C)(=O)=O)cc2)n1,4.69%,1.86%,3.22%
O=C1COc2ccc(S(=O)(=O)N3CCC[C@@H]3CCN3CCC(c4c[nH]c5cnccc45)CC3)cc2N1,0.76%,0.68%,2.12%
CCOc1c(CNCCCNc2cc(=O)c3ccccc3[nH]2)cc(I)cc1C(C)(C)C,-0.21%,1.18%,0.27%
Cc1cc(N[C@@H](CC(C)C)C(=O)NCCc2ccccc2)nc(NCCc2cccs2)n1,5%,7.09%,5.46%

SMILES,inhibition [1],inhibition [2],inhibition [3]
CN(C)CCC=C1c2ccccc2Sc2c(O)cc(Cl)cc21,-0.51%,4.06%,1.71%
Cc1ccc2cc(NC(=O)CCCCCCCON3C(N)=NC(N)=NC34CCCCC4)ccc2n1,-1.59%,0.8%,0.83%
CCN(CC)CCN(Cc1ccc(-c2ccc(C(F)(F)F)cc2)cc1)C(=O)Cn1cc(Cc2cnn(C)c2)c(=O)n2nc(-c3ccccc3)cc12,4.45%,4.37%,4.16%
O=C(Nc1ccc(Cl)c(C(F)(F)F)c1)N[C@H]1CCN(CCCCCNC(=O)C2CC2c2ccc(Cl)c(Cl)c2)C1 (stereo partly drawn),-1.57%,1.02%,-0.67%
CCN(C1CCCCC1)S(=O)(=O)c1ccc(OC)c(N2CCN(C(=O)C(Cl)(Cl)Cl)CC2)c1,-1.48%,-2.46%,-0.47%
Cc1ccc2ccccc2c1CCCON1C(=N)N=C(N)NC1(C)C,4.76%,3.93%,2.74%
CCc1ccc(O)c(-c2cc(C(=O)Nc3ccc(OC)c(Cl)c3)[nH]n2)c1,0.23%,0.3%,-7%
Fc1ccc(OC2CN(c3nccc(NCc4ccccc4Cl)n3)C2)cc1,3.81%,2.84%,-0.6%
O=C(/C=C/c1ccc(Cl)c(Cl)c1)NCCCCCN1CCC(NC(=S)Nc2cccc(Cl)c2)CC1,2.06%,0.6%,-0.54%
CS(=O)(=O)CCCNCc1ccc(-c2cc3c(Nc4ccc(OCc5ccccc5)cc4)ncnc3cn2)o1,2.89%,2.8%,2.01%
O=C(Nc1ccc(F)c([N+](=O)[O-])c1)Nc1cc(C(F)(F)F)ccc1Cl,0.18%,7.68%,1.2%
O=C(Nc1cccc(-c2ccc(CN3CCCC3)cc2)c1)c1ccc(Cl)cc1,3.03%,1.53%,1.42%
CC1(C)NC(N)=NC(=N)N1OCOc1ccc(Cl)cc1,3.62%,1.85%,4.23%
COc1ccc(CNc2nc(NCCc3ccccc3)c3cc(OC)c(OC)cc3n2)cc1OC,3.4%,3.46%,2.54%
O=C(NC1CCN(Cc2ccccc2)CC1)c1csc2nc(-c3ccc(Cl)cc3)cn12,4.09%,2.67%,2.02%
COc1cc(NC(=O)c2ccc(-c3ccccc3)cc2)ccc1OCCCN1CCC(c2ccccc2)CC1,0.2%,2.26%,2.91%
CN(C)CCOc1cccc(NC(=O)Nc2ccc(-c3ccccc3)cc2)c1,2.67%,1.78%,1.53%
CCCNCc1ccc(-c2ccc(CN(Cc3ccc4c(c3)OCO4)C(=O)[C@H]3CCCO3)cc2)nc1,13.6%,10.6%,8.76%
CCN1CCN(c2cc(C)c3cc(NC(=O)c4ccc(OC)c(OC)c4)ccc3n2)CC1,0.58%,0.53%,0.24%
COc1ccccc1NC(=O)c1cc(C(=O)c2cc(Cl)ccc2O)cn(-c2ccccc2OC)c1=O,5.19%,5.3%,4.07%
Cc1ccc2c(c1)c(C1CCN(C(=O)c3ccc([N+](=O)[O-])o3)CC1)cn2C,8.36%,9.14%,4.16%
Cc1cc(N2CCCC2)nc(Nc2ccc(NC(=O)C(C)Oc3ccccc3)cc2)n1 (stereo not drawn),10.6%,15.9%,7.47%
CN(C)CCOc1cc(NC(=O)Nc2ccc3c(c2)CCCC3=O)ccc1I,5.03%,7.25%,4.5%
O=C(Cc1cccc(Cl)c1)Nc1ccc(N2CCC(NCc3ccc4ncccc4c3)CC2)cc1,12.6%,13.6%,8.71%

SMILES,inhibition [1],inhibition [2],inhibition [3]
O=C(Nc1ccc(Cl)cc1)c1ccc(CN2CCCN(Cc3ccccc3)CC2)cc1,1.68%,3.72%,1.45%
COC(=O)c1ccc(-c2ccc(C(=O)NCC3CCN(c4nc(N)c5cc(OC)c(OC)cc5n4)CC3)cc2)cc1,4.1%,4.23%,2.11%
CC(C)[C@H](NC(=O)c1ccc(O)c(-c2ccc(Cl)c(Cl)c2)c1)C(=O)NCCN(C)C,0.25%,0.6%,1.16%
Cn1c(=O)n(C)c2cc(CNCCNc3ccnc4cc(Cl)ccc34)ccc21,2.25%,3.88%,0.4%
Oc1cc(Nc2ccnc3cc(I)ccc23)c(F)cc1Cl,6.52%,2.02%,3.58%
COc1ccc(C2=C(Nc3ccc4oc5ccccc5c4c3)c3ccccc3C2=O)cc1,0.72%,-0.17%,0.33%
N#Cc1ccc(N(CCOc2ccc(Cl)c(Cl)c2)Cc2ccccc2C(F)(F)F)cc1C(F)(F)F,2.54%,-0.11%,0.26%
O=S(=O)(NCCN1CCCC1)c1ccc(-c2ccc(CN3Cc4ccccc4C3)cc2)s1,-0.63%,-0.5%,-2.59%
COc1ccc2nccc(N3CCC(NCCNCc4ccc5c(n4)NC(=O)CS5)C3)c2n1 (stereo not drawn),3.26%,4.23%,4.55%
Cc1cnc(NC(=O)c2cn(-c3ccccc3)nc2-c2cccs2)s1,14.6%,13.2%,13.9%
NC(=O)C1CCN(Cc2cccc(-c3ccc(-c4nc5cc(C(F)(F)F)ccc5[nH]4)cc3)c2)CC1,-1.36%,-1.5%,-2.94%
OCCNc1nc(Nc2ccccc2)nc2ccccc12,8.68%,7.01%,2.07%
Cc1nnsc1C(=O)Nc1cccc(-c2cccc(-c3nc4cc(F)ccc4[nH]3)c2)c1,0.66%,0.05%,-2.12%
CC1CCC(NCc2ccc3c(CNC4CCC(C)CC4)c(O)ccc3c2O)CC1 (stereo not drawn),1.24%,-0.12%,-1.56%
CC(Sc1nnc(-c2cccs2)[nH]1)C(=O)c1c[nH]c2ccccc12 (stereo not drawn),0.9%,1.35%,0.63%
CCCCc1ccc(NC(=O)Nc2cccc(CCNCc3ccccc3)c2)cc1,11.8%,11.4%,10.2%
Cc1cc(N[C@@H](Cc2ccccc2)C(=O)NCc2cccc(F)c2)nc(NCc2ccccc2C)n1,5.14%,4.67%,3.17%
CC(NCC(O)Cn1c2ccccc2c2ccccc21)c1ccccc1 (stereo not drawn),0.86%,1.68%,-1.46%
O=C(NCCCCN1CCC(c2ccc3c(c2OCCO)CCCC3)CC1)c1ccc2oc(-c3ccc(C(F)(F)F)cc3)cc2c1,1.2%,2.49%,2.18%
C[C@H](CNc1ccnc(Nc2ccc3[nH]c(=O)[nH]c3c2)n1)c1ccccc1,-1.01% and -1.44%,-0.33% and -0.77%,-0.13% and 0.71%
Cc1ccc(C(C)C)cc1CON1C(=N)N=C(N)NC1(C)C,11.2%,10.7%,10.9%
CCN(CC)CCN(Cc1ccc(-c2ccc(C(F)(F)F)cc2)cc1)C(=O)c1ccc(-c2ccc(NC(=O)OC)cc2C)cc1,29.9%,17.9%,10.1%
CCCN(C(=O)c1ccccc1C)c1nnc(-c2cccc(C)c2)s1,-3.02%,-1.93%,-2.31%
